Measured values from PubChem BioAssay (NCI).
Compounds without any hit were thinned out: in the full panel of roughly 83,000, 20% have a hit.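 The test compound was applied at a single concentration to cells in 96-well plates for 48 hours, and percent growth was recorded.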 The source made the active and inactive calls. The calls were made as follows: active = growth percent below 10; inactive = the rest.

How the values were obtained:
Assay in all cases: NCI-60 one-dose screen, 48 h (100 = growth as untreated, 0 = no growth, -100 = all killed)
Details in all cases: 10 µM unless noted
SK-MEL-2 melanoma = test system: SK-MEL-2 melanoma
SN12C renal = test system: SN12C renal
UO-31 renal = test system: UO-31 renal
TK-10 renal = test system: TK-10 renal
ACHN renal = test system: ACHN renal
CAKI-1 renal = test system: CAKI-1 renal
CCRF-CEM leukemia = test system: CCRF-CEM leukemia
MOLT-4 leukemia = test system: MOLT-4 leukemia

Measured: growth

O=C1N=C(c2c(-c3[nH]c(=O)c4ccc(Br)cc4c3O)c(O)c3ccccc3c2O)C(=O)c2cc(Br)ccc21
inactive: CCRF-CEM leukemia 25.3% | MOLT-4 leukemia 31%
active: SK-MEL-2 melanoma -14.7% | SN12C renal -75.4% | UO-31 renal -65% | TK-10 renal -39% | ACHN renal -54% | CAKI-1 renal -72%

CN(C)c1ccc(C2CC(c3ccccc3)=NN2/C=C2\SC(=O)NC2=O)cc1 (stereo unspecified)
inactive: SK-MEL-2 melanoma 113% | SN12C renal 87.3% | UO-31 renal 78.9% | TK-10 renal 94.4% | ACHN renal 81.5% | CAKI-1 renal 95% | CCRF-CEM leukemia 113% | MOLT-4 leukemia 59.7%

O=C1c2ccccc2C(=O)c2c1oc1oc3c(c(=O)c21)c(=O)n(-c1ccccc1)c1ccccc31
inactive: SK-MEL-2 melanoma 23.1% | SN12C renal 97.7% | UO-31 renal 49.2% | TK-10 renal 64.2% | ACHN renal 28.5% | CAKI-1 renal 69.2% | CCRF-CEM leukemia 17.8% | MOLT-4 leukemia 16.1%

COc1cc(OC)c(C(=O)/C=C/c2cccc(C#N)c2)c(OC)c1
inactive: SN12C renal 15.6% | UO-31 renal 12.4% | TK-10 renal 24.8% | CAKI-1 renal 15.9% | MOLT-4 leukemia 11.7%
active: SK-MEL-2 melanoma -34.8% | ACHN renal -33.9% | CCRF-CEM leukemia 2.65%

COc1cccc(-c2nc3sccn3c2-c2ccnc(NCCCNS(=O)(=O)c3ccc(F)cc3)n2)c1
inactive: SK-MEL-2 melanoma 40.8% | SN12C renal 36.8% | UO-31 renal 12.5% | TK-10 renal 66.2% | ACHN renal 21.8% | CAKI-1 renal 30.9% | CCRF-CEM leukemia 24.6% | MOLT-4 leukemia 23.2%

C=CCOc1cccc(/C=C/C(=O)c2sc(Nc3cccnc3)nc2C)c1
inactive: SK-MEL-2 melanoma 84.4% | SN12C renal 40.9% | UO-31 renal 47.7% | TK-10 renal 113% | ACHN renal 54.3% | CAKI-1 renal 81% | CCRF-CEM leukemia 15.2% | MOLT-4 leukemia 76.3%

C=CCN=C1NC(=O)/C(=C/c2cc(C(C)(C)C)c(O)c(C(C)(C)C)c2)S1
inactive: SK-MEL-2 melanoma 40.1% | SN12C renal 91% | UO-31 renal 67% | TK-10 renal 79.4% | ACHN renal 87% | CAKI-1 renal 47.8% | CCRF-CEM leukemia 69.4% | MOLT-4 leukemia 47.4%

CCN(C(=O)c1cc2ccccc2[nH]1)[C@H]1CCC[C@@H](NCc2ccc(OC)cc2)C1
inactive: SK-MEL-2 melanoma 100% | SN12C renal 92.2% | UO-31 renal 66% | TK-10 renal 81% | ACHN renal 94.7% | CAKI-1 renal 96% | CCRF-CEM leukemia 102% | MOLT-4 leukemia 70.2%

COc1ccc(/C=C\c2cc(OC)c(OC)c(OC)c2)c(NS(=O)(=O)c2ccc(C(C)(C)C)cc2)c1O
active: SK-MEL-2 melanoma -2.03%
inactive: SN12C renal 29.5% | UO-31 renal 52.3% | TK-10 renal 50.8% | ACHN renal 25.2% | CAKI-1 renal 24.4% | CCRF-CEM leukemia 20.6% | MOLT-4 leukemia 21.8%

COc1cccc(-c2nc3sccn3c2-c2ccnc(NCCNS(=O)(=O)c3ccccc3)n2)c1
inactive: SK-MEL-2 melanoma 77.1% | SN12C renal 67.9% | UO-31 renal 37.7% | TK-10 renal 83% | ACHN renal 44.3% | CAKI-1 renal 53.1% | CCRF-CEM leukemia 42.6% | MOLT-4 leukemia 43.2%

COc1ccc(C(=O)c2cc(OC)c(OC)c(OC)c2)cc1/C=C/C(=O)c1ccc(O)cc1
inactive: SK-MEL-2 melanoma 14.8% | SN12C renal 17.7% | UO-31 renal 36.4% | TK-10 renal 75.1% | CAKI-1 renal 24.8% | CCRF-CEM leukemia 10.7% | MOLT-4 leukemia 15.5%
active: ACHN renal -62.8%

O=C(CNc1ccc(Cl)cc1)Nc1ccc(-c2nc3ccccc3s2)cc1
inactive: SK-MEL-2 melanoma 78.5% | SN12C renal 46.8% | UO-31 renal 65% | TK-10 renal 118% | ACHN renal 22.8% | CAKI-1 renal 20.2%
active: CCRF-CEM leukemia 3.22% | MOLT-4 leukemia 4.4%

Cc1ccc(S(=O)(=O)NCCCNc2nccc(-c3c(-c4ccccc4)nc4sccn34)n2)cc1
inactive: SK-MEL-2 melanoma 82.9% | SN12C renal 48.1% | UO-31 renal 33.9% | TK-10 renal 85.8% | ACHN renal 37.7% | CAKI-1 renal 47.3% | CCRF-CEM leukemia 18.5% | MOLT-4 leukemia 43.5%

COc1cc(OC)c(C(=O)/C=C/c2ccc(C#N)cc2)c(OC)c1
inactive: SN12C renal 19.6% | UO-31 renal 32.4% | TK-10 renal 19.1% | ACHN renal 17.5% | CAKI-1 renal 18.5% | MOLT-4 leukemia 14.3%
active: SK-MEL-2 melanoma -11% | CCRF-CEM leukemia 7.44%

COc1ccc(NC(=O)c2cc3ccccc3nc2Nc2cc(OC)c(OC)c(OC)c2)cc1
inactive: SK-MEL-2 melanoma 89.2% | SN12C renal 69.7% | UO-31 renal 59.7% | TK-10 renal 90.7% | ACHN renal 53% | CAKI-1 renal 70.2% | CCRF-CEM leukemia 43.6% | MOLT-4 leukemia 49.2%

CC(C)CCN(CCCNc1c2c(nc3ccccc13)CCCC2)CCC(C)C
inactive: SK-MEL-2 melanoma 109% | SN12C renal 89.7% | UO-31 renal 56.5% | TK-10 renal 93.8% | ACHN renal 98% | CAKI-1 renal 76.5% | CCRF-CEM leukemia 74.3% | MOLT-4 leukemia 70.7%

CCOC(=O)C(Cc1ccccc1)n1c(O)c(C=Nc2ccc(C(=O)OCCN(CC)CC)cc2)sc1=O (stereo unspecified)
inactive: SK-MEL-2 melanoma 90.7% | SN12C renal 92.1% | UO-31 renal 84.7% | TK-10 renal 112% | ACHN renal 104% | CAKI-1 renal 97.4% | CCRF-CEM leukemia 68.2% | MOLT-4 leukemia 69.3%

CCn1c(=O)c2c(=O)c3c4c(oc3oc2c2ccccc21)C(=O)c1ccccc1C4=O
inactive: SK-MEL-2 melanoma 79.9% | SN12C renal 87.2% | UO-31 renal 81.8% | TK-10 renal 112% | ACHN renal 79.6% | CAKI-1 renal 72.6%
active: CCRF-CEM leukemia 2.47% | MOLT-4 leukemia -24.5%

O=C(Nc1ccc(Cl)cc1)c1cc(-c2ccc(F)cc2)c2sc(=O)[nH]c2n1
active: UO-31 renal 4.68% | ACHN renal 2.34% | CAKI-1 renal -12.7%
inactive: SK-MEL-2 melanoma 14.3% | SN12C renal 11.9% | TK-10 renal 20.8% | CCRF-CEM leukemia 16.8% | MOLT-4 leukemia 13.9%

CCN(C(=O)c1cc2ncccc2[nH]1)[C@H]1CCC[C@@H](NCc2cccc(F)c2)C1
inactive: SK-MEL-2 melanoma 105% | SN12C renal 95.3% | UO-31 renal 74.3% | TK-10 renal 92.6% | ACHN renal 102% | CAKI-1 renal 101% | CCRF-CEM leukemia 128% | MOLT-4 leukemia 95.9%

Clc1ccc2c(c1)NC1(CCSc3ccccc31)n1nccc1-2 (stereo unspecified)
inactive: SK-MEL-2 melanoma 98.7% | SN12C renal 104% | UO-31 renal 83.5% | TK-10 renal 96.7% | ACHN renal 100% | CAKI-1 renal 96.3% | CCRF-CEM leukemia 95.7% | MOLT-4 leukemia 90.9%

O=C(O)C(Cc1ccccc1)N1C(=O)/C(=C/C(Cl)=C/c2ccc([N+](=O)[O-])cc2)SC1=S (stereo unspecified)
active: SK-MEL-2 melanoma 9.02% | SN12C renal 8.76% | CAKI-1 renal 6.47% | CCRF-CEM leukemia 4.14% | MOLT-4 leukemia 0.405%
inactive: UO-31 renal 29.4% | TK-10 renal 50.1% | ACHN renal 40.7%

COc1ccc(-c2nc3sccn3c2-c2ccnc(NCCCNS(=O)(=O)c3ccc4ccccc4c3)n2)cc1
inactive: SK-MEL-2 melanoma 84.6% | SN12C renal 79.5% | UO-31 renal 60.7% | TK-10 renal 89.8% | ACHN renal 60% | CAKI-1 renal 77.5% | CCRF-CEM leukemia 53.8% | MOLT-4 leukemia 47.5%

COc1ccc(S(=O)(=O)NCCNc2nccc(-c3c(-c4ccccc4)nc4sccn34)n2)cc1
active: SK-MEL-2 melanoma 2.98% | MOLT-4 leukemia 5.16%
inactive: SN12C renal 27.5% | UO-31 renal 18.6% | TK-10 renal 47% | ACHN renal 10.3% | CAKI-1 renal 18.3% | CCRF-CEM leukemia 22.8%

COc1ccc(-c2nc3sccn3c2-c2ccnc(NCCCNS(=O)(=O)c3ccc(F)cc3)n2)cc1
inactive: SN12C renal 14.3% | TK-10 renal 52.9% | CAKI-1 renal 21.8%
active: SK-MEL-2 melanoma -0.52% | UO-31 renal 4.56% | ACHN renal 2.12% | CCRF-CEM leukemia 9.5% | MOLT-4 leukemia 6.65%

COc1ccc(-c2nc3sccn3c2-c2ccnc(NCCNS(=O)(=O)c3ccc(C(F)(F)F)cc3)n2)cc1
active: SK-MEL-2 melanoma -27.8% | ACHN renal 3.82% | CCRF-CEM leukemia 9.58% | MOLT-4 leukemia 0.208%
inactive: SN12C renal 17.3% | UO-31 renal 19% | TK-10 renal 30.2% | CAKI-1 renal 17%

N#Cc1ccc(NC(=O)c2ccc3cccnc3c2O)cc1
active: CAKI-1 renal -12.5%
inactive: SK-MEL-2 melanoma 41.3% | SN12C renal 33.7% | UO-31 renal 18.4% | TK-10 renal 34% | ACHN renal 14.7% | CCRF-CEM leukemia 23.8% | MOLT-4 leukemia 12.7%

COc1cccc(/C=C2\SC(N3CCN(c4ccccn4)CC3)=NC2=O)c1
inactive: SK-MEL-2 melanoma 86.9% | SN12C renal 102% | UO-31 renal 84.5% | TK-10 renal 90.9% | ACHN renal 104% | CAKI-1 renal 104% | CCRF-CEM leukemia 63.4% | MOLT-4 leukemia 90.4%

CC(=O)n1cc([C@H]2CC[C@H](c3cn(C(C)=O)c4ccccc34)c3c2[nH]c2ccccc32)c2ccccc21
inactive: SK-MEL-2 melanoma 79.6% | SN12C renal 84.7% | UO-31 renal 55.3% | TK-10 renal 92.8% | ACHN renal 77.9% | CAKI-1 renal 57% | CCRF-CEM leukemia 64.9% | MOLT-4 leukemia 57.6%

CN(C)c1ccc(/C=C\N=Nc2ccc(Br)cc2)cc1
inactive: SK-MEL-2 melanoma 72% | SN12C renal 65.8% | UO-31 renal 32.6% | TK-10 renal 68.5% | ACHN renal 60.4% | CAKI-1 renal 51.5% | CCRF-CEM leukemia 29.7% | MOLT-4 leukemia 29.2%

Cc1nc(Nc2cccnc2)sc1C(=O)/C=C/c1ccc(Cl)cc1
active: SN12C renal 7.95% | TK-10 renal 8.61% | CCRF-CEM leukemia 1.72%
inactive: SK-MEL-2 melanoma 82.6% | UO-31 renal 25.3% | ACHN renal 40.1% | CAKI-1 renal 47.1% | MOLT-4 leukemia 53%

Cc1nc(Nc2cccnc2)sc1C(=O)/C=C/c1ccc(F)cc1
inactive: SK-MEL-2 melanoma 92.4% | UO-31 renal 29.9% | TK-10 renal 54% | ACHN renal 38.7% | CAKI-1 renal 46.2% | MOLT-4 leukemia 81.7%
active: SN12C renal 5.77% | CCRF-CEM leukemia 1.27%
